This passage reports Potency, outcome and activity change, negative = cytotoxic results from PubChem BioAssay (NCATS).

Test [1] in a line: qHTS of pediatric cancer cell lines to identify multiple opportunities for drug repurposing: Primary screen for Rh18 cells (AID 1347102). Note: % is set by controls: 0 for no effect and ±100 for the full control effect; nearly all actives have a fitted effect of over 65% in size. The essentials: (§1)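 Cells (500-1,000/well) in growth media were settled 5 h at 37 degrees C, then given compounds for 48 h. Viability was read as CellTiter-Glo luminescence. Primary runs used MIPE at 11 points (0.78 nM-46 µM) and NPC at 8 points (0.59 nM-46 µM); follow-ups used 11 points.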

Test [2] can be described thus: qHTS of pediatric cancer cell lines to identify multiple opportunities for drug repurposing: Primary screen for OHS-50 cells (AID 1347103).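 For activity change, negative = cytotoxic: plate controls were DMSO neutral control for no effect and bortezomib positive control for full effect.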 Note: nearly all actives have a fitted effect of over 40% in size. Note: potency is the fitted concentration of half-maximal effect. The method, boiled down: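 Cells (500-1,000/well) rested 5 h, then received compounds for 48 h; metabolically active cells were measured by CellTiter-Glo luminescence. Final concentrations spanned up to 46 µM (MIPE, 11-point) or 0.59 nM-46 µM (NPC, 8-point) in primary screens, 11-point in follow-ups.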

A short description of test [3]: qHTS of pediatric cancer cell lines to identify multiple opportunities for drug repurposing: Primary screen for RD cells (AID 1347104).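 Note: plate controls were DMSO for no effect and bortezomib for full effect; nearly all actives have a fitted effect of over 55% in size.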 The essentials: (§2)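 ATP-based luminescence (CellTiter-Glo) quantifies viability after a 48-hour exposure. Compounds are dosed across 8 or 11 final concentrations; DMSO and 2.3 µM bortezomib serve as controls.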
A short description of test [4]: qHTS of pediatric cancer cell lines to identify multiple opportunities for drug repurposing: Primary screen for MG 63 (6-TG R) cells (AID 1347105). Note: % is set by controls: 0 for no effect and ±100 for the full control effect; nearly all actives have a fitted effect of over 50% in size. The method, boiled down: as §2
(In general: qHTS replaces the single test concentration by a dilution series.)

A short description of test [5]: qHTS of pediatric cancer cell lines to identify multiple opportunities for drug repurposing: Primary screen for Rh30 cells (AID 1347107). Note: series mostly up to about 46 µM; % is set by controls: 0 for no effect and ±100 for the full control effect; nearly all actives have a fitted effect of over 75% in size. The method, boiled down:
as §1

Test [6] is described as follows: qHTS of pediatric cancer cell lines to identify multiple opportunities for drug repurposing: Primary screen for Rh41 cells (AID 1347108).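 Note: series mostly up to about 46 µM; luminescence drop marks cytotoxic hits; nearly all actives have a fitted effect of over 70% in size.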 The essentials: as §2
A short description of test [7]: qHTS of pediatric cancer cell lines to identify multiple opportunities for drug repurposing: Primary screen for control Hh wild type fibroblast cells (AID 1347106).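 Note: series mostly up to about 46 µM; % is set by controls: 0 for no effect and ±100 for the full control effect; a drop in luminescence marks cytotoxicity and a rise apparent proliferation; nearly all actives have a fitted effect of over 55% in size.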 The method, boiled down: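 Viability after 48 h compound treatment at 37C, 500-1,000 cells/well, read as ATP luminescence with CellTiter-Glo. Primary screens used 11-point (MIPE, 0.78 nM-46 µM) or 8-point (NPC, 0.59 nM-46 µM) final concentrations; follow-up screens used 11-point dilutions.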

A short description of test [8]: qHTS of pediatric cancer cell lines to identify multiple opportunities for drug repurposing: Confirmatory screen for A673 cells (AID 1347110).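 Note: cells exposed to compound for 48 h before the viability read; nearly all actives have a fitted effect of over 65% in size.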 The essentials:
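Cells plated at 500-1,000/well were treated five hours later with multi-point dilutions up to 46 µM final. After two days, CellTiter-Glo was added and luminescence read.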

The nature of test [9]: qHTS of pediatric cancer cell lines to identify multiple opportunities for drug repurposing: Confirmatory screen for SK-N-MC cells (AID 1347111).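 For activity change, negative = cytotoxic: plate controls were DMSO for no effect and bortezomib for full effect.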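 Note: cells exposed to compound for 48 h before the readout; nearly all actives have a fitted effect of over 70% in size.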 Note: potency is the fitted concentration of half-maximal effect. The method, boiled down:
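Metabolically active cells were quantified by ATP-dependent luminescence (CellTiter-Glo, 15 min at room temperature) following 48 h treatment. Cells had been plated at 500-1,000 per well and settled for 5 h beforehand.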

Test [10] is described as follows: qHTS of pediatric cancer cell lines to identify multiple opportunities for drug repurposing: Confirmatory screen for DAOY cells (AID 1347114). Note: % is set by controls: 0 for no effect and ±100 for the full control effect; nearly all actives have a fitted effect of over 65% in size. The essentials: (§3)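 Viability measured as metabolically active cells via CellTiter-Glo luminescence following 48 hours of compound exposure, 11-point dilutions in confirmatory testing. 500-1,000 cells/well plated 5 hours before dosing; controls were DMSO and 2.3 µM bortezomib.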

Test [11] can be described thus: qHTS of pediatric cancer cell lines to identify multiple opportunities for drug repurposing: Confirmatory screen for NB-EBc1 cells (AID 1347115). For activity change, negative = cytotoxic: % is set by controls: 0 for no effect and ±100 for the full control effect.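 Note: cells exposed to compound for 48 h before the viability read; nearly all actives have a fitted effect of over 45% in size.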 Note: potency is the fitted concentration of half-maximal effect. The method, boiled down: as §1
The nature of test [12]: qHTS of pediatric cancer cell lines to identify multiple opportunities for drug repurposing: Confirmatory screen for SJ-GBM2 cells (AID 1347116). Note: nearly all actives have a fitted effect of over 60% in size. Note: potency is the fitted concentration of half-maximal effect. The essentials:
as §3

The nature of test [13]: qHTS of pediatric cancer cell lines to identify multiple opportunities for drug repurposing: Confirmatory screen for BT-37 cells (AID 1347117).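 For activity change, negative = cytotoxic: plate controls were DMSO for no effect and bortezomib for full effect.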 Note: nearly all actives have a fitted effect of over 55% in size. Note: potency is the fitted concentration of half-maximal effect. The essentials: as §1
Test [14] in a line: qHTS of pediatric cancer cell lines to identify multiple opportunities for drug repurposing: Confirmatory screen for TC32 cells (AID 1347118).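 Note: cells exposed to compound for 48 h before the read; nearly all actives have a fitted effect of over 65% in size.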 Note: potency is the fitted concentration of half-maximal effect. The essentials: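 Measured quantity: luminescence from CellTiter-Glo, reflecting metabolically active TC32 cells following 48 h of compound. Curves came straight from multi-point titrations, with 8 or 11 points in primary and 11 in confirmatory screening.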

Test [15] can be described thus: qHTS of pediatric cancer cell lines to identify multiple opportunities for drug repurposing: Confirmatory screen for MG 63 (6-TG R) cells (AID 1347119). Note: nearly all actives have a fitted effect of over 55% in size. Note: potency is the fitted concentration of half-maximal effect. The essentials:
as §1

Test [16] can be described thus: qHTS of pediatric cancer cell lines to identify multiple opportunities for drug repurposing: Confirmatory screen for control Hh wild type fibroblast cells (AID 1347121).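 Note: plate controls were DMSO for no effect and bortezomib for full effect; nearly all actives have a fitted effect of over 70% in size.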 The essentials: as §1
Test [17] is described as follows: qHTS of pediatric cancer cell lines to identify multiple opportunities for drug repurposing: Confirmatory screen for U-2 OS cells (AID 1347122). The conditions noted are these: outcome: dose series up to 45.9 µM. The method, boiled down: as §1
Test [18] is described as follows: qHTS of pediatric cancer cell lines to identify multiple opportunities for drug repurposing: Confirmatory screen for NB1643 cells (AID 1347109).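 Note: plate controls were DMSO for no effect and bortezomib for full effect; nearly all actives have a fitted effect of over 45% in size.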 The essentials: as §1
A short description of test [19]: qHTS of pediatric cancer cell lines to identify multiple opportunities for drug repurposing: Confirmatory screen for BT-12 cells (AID 1347112). The essentials: as §1
Test [20] in a line: qHTS of pediatric cancer cell lines to identify multiple opportunities for drug repurposing: Confirmatory screen for LAN-5 cells (AID 1347113). The essentials:
as §1

The structures appear in SMILES notation. Records with an inconclusive call do not appear. A number with no mark means an inactive call. Active and inactive are the calls of the source. Calls come from the whole dose curve; as a rule, active = well fitted curve in the direction sought with a large enough effect; inconclusive = small, poorly fitted or top-dose-only effect, or another doubt; inactive = no such curve, though single readings can be large; an effect the other way counts as inactive or inconclusive.

In the case of `COc1ccc(Cl)cc1C(=O)NCCc1ccc(S(=O)(=O)NC(=O)NC2CCCCC2)cc1`, the Potency result in [1], in test [2], in test [3], in [4] and in test [6] was “inactive” each time. Besides, the compound was called inactive in [5].

Regarding `CN(C)CCOC(C)(c1ccccc1)c1ccccn1` (stereo unspecified), the Potency entry in test [1], in test [2], in test [3], in [4] and in [6] was “inactive” throughout. The call in test [5] was inactive.

As for `COc1ccc2[nH]c(S(=O)Cc3ncc(C)c(OC)c3C)nc2n1` (stereo unspecified), the Potency result in test [1], in test [2], in test [3], in test [4] and in [6] was “inactive” in each case. Also, the call in [7] and in test [5] was inactive.

Regarding `CCOc1nc2cccc(C(=O)O)c2n1Cc1ccc(-c2ccccc2-c2nn[nH]n2)cc1`, the Potency entry in [1], in test [2], in test [3], in test [4] and in test [6] was “inactive” in each case. The compound was classed as inactive in test [5].

For `CCC(=O)Nc1ccc(O)cc1`, the Potency entry in [1], in [2], in test [3], in [4] and in [6] was “inactive” each time. Also, the compound was classed as inactive in test [5].

For the compound `CCOC(=O)c1ccc(O)cc1`, the Potency entry in test [1], in test [2], in test [3], in [4] and in test [6] was “inactive” throughout. For the same compound, the compound was called inactive in test [5].

On to `C[C@H](N)[C@H](O)c1cccc(O)c1`, for which the Potency entry in test [1], in test [2], in test [3], in [4] and in test [6] was “inactive” throughout. In addition, in test [5], the call was inactive.

`NC(N)=NCCC[C@H](N)C(=O)O`: the activity change, negative = cytotoxic in test [1] is 15.1% [at 4.84 µM]; in test [2], -1.99% [at 6.18 µM]; in test [3] it was 2.4% [at 4.84 µM]; in [4], -20.2% [at 4.84 µM]; in test [5], 18% [at 4.84 µM]; in test [6], 10.4% [at 4.84 µM].

On to `O=c1[nH]c(=O)c2[nH]c(=O)[nH]c2[nH]1`, for which the activity change, negative = cytotoxic is 4.04% [at 9.22 µM] in test [1]; -8.33% [at 11.5 µM] in [2]; 1.57% [at 9.22 µM] in test [3]; -26.1% [at 9.22 µM] in test [4]; 2.78% [at 9.22 µM] in [5]; -6.34% [at 9.22 µM] in test [6].

As to `CC1=C(CC(=O)O)c2cc(F)ccc2/C1=C\c1ccc(S(C)(=O)=O)cc1`, the Potency entry in test [1], in [2], in test [3], in [4] and in test [6] was “inactive” in each case. Further, the compound was classed as inactive in [5].

For the compound `[Cl][In]([Cl])[Cl]`, the Potency result in test [1], in test [4] and in test [6] was “inactive” throughout. In addition, the Potency in test [2] was 25.2 µM (active). Besides, the compound was classed as inactive in test [7] and in test [5].

On to `O=C(O)CN1C(=O)c2cccc3cccc(c23)C1=O`, for which the Potency entry in [1], in test [3], in test [4], in test [6] and in test [8] was “inactive” each time. Moreover, the Potency in test [2] is 0.001 µM (active); in test [9], 2.93 µM (active); in test [11] it was 26.1 µM (active); in test [12], 16.5 µM (active); in test [13] it was 18.5 µM (active); in [14] it was 3.29 µM (active). The Potency in test [15] was 20.8 µM (active). Also, the result in test [7], in [5], in test [10], in [16] and in test [17] was inactive.

With `CN1CCC[C@@H]1Cc1c[nH]c2ccc(CCS(=O)(=O)c3ccccc3)cc12`, the Potency entry in test [1], in test [2], in test [3], in test [4] and in [6] was “inactive” each time. In addition, the compound was called inactive in test [5].

As to `C[C@@H]1CN(c2c(F)c(F)c3c(=O)c(C(=O)O)cn(C4CC4)c3c2F)C[C@H](C)N1`, the Potency result in test [1], in test [2], in test [3], in [4] and in [6] was “inactive” each time. Further, the outcome in test [5] was inactive.

`O=C1N=C(O)CN1/N=C/c1ccc(-c2ccc([N+](=O)[O-])cc2)o1`: the Potency entry in [1], in test [2], in [3], in [4], in [6] and in test [18] was “inactive” in each case. For the same compound, the Potency entry in [8], in test [9], in test [19], in test [20], in test [11] and in [12] was “inactive” in each case. In addition, the Potency result in test [13], in test [14] and in test [15] was “inactive” in each case. Moreover, the compound was classed as inactive in test [7], in test [5], in test [16] and in [17].

`CC(=O)CCC(=O)O`: the Potency result in [1], in test [2], in [3], in test [4] and in [6] was “inactive” each time. Further, the outcome in test [5] was inactive.
